Data: PubChem BioAssay (NCI)
This is part of a sample that, as a whole, favours compounds with a hit. Of some 83,000 tested, about 20% had one in any assay.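 Negative percent growth values reflect cell death: -40 means 40% of the cells present at the start died, and -100 means all died.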 Values without a mark were called inactive. The source made the active and inactive calls. How the source made its calls: active means growth percent below 10; inactive means the rest.

test system: SF-539 CNS; test: NCI-60 one-dose screen, 48 h (100 = growth as untreated, 0 = no growth, -100 = all killed); conditions: 10 µM unless noted

Structure (SMILES) | growth
Cn1cc(-c2nc(N)nnc2-c2c[nH]c3ccc(F)cc23)c2cc(Br)cnc21 | -11.5% (active)
COc1ccc2[nH]cc(-c3nnc(N)nc3-c3cn(C)c4ncc(Br)cc34)c2c1 | 66.5%
COc1ccc(NC(=O)[C@H](C)N)cc1C(=O)Nc1cccc(C2CC(=O)c3c(cc(OC)c(OC)c3OC)O2)c1 (stereo partly drawn) | 89.3%
CC1(C)CC[C@]2(C(=O)O)CC[C@]3(C)C(=CCC4[C@@]5(C)C[C@@H](O)[C@@H]6OC(c7ccco7)OC[C@@]6(C)C5CC[C@]43C)C2C1 (stereo partly drawn) | 21.9%
COc1ccc2c(c1)c(/C=N/Nc1ccc3ccccc3n1)cn2C | -36.2% (active)
Cc1ccc(S(=O)(=O)c2nc(S(=O)(=O)c3ccc(C)cc3)c(N3CCN(C)CC3)s2)cc1 | 57.5%
COc1cc2c(c(OC)c1OC)C(=O)CC(c1cccc(NC(=O)c3cc(NC(=O)[C@H](C)N)ccc3Cl)c1)O2 (stereo partly drawn) | 44.3%
Cc1ccc(C(=O)C(c2c[nH]c3ccccc23)c2c[nH]c3ccccc23)cc1 | 70.4%

test system: UACC-257 melanoma; test: as above; conditions: 10 µM unless noted

Structure (SMILES) | growth
O=C(c1ccccc1)c1ccc2nc(-c3ccc(F)cc3)[nH]c2c1 | 68.5%
CC1(C)CC[C@]2(C(=O)O)CC[C@]3(C)C(=CCC4[C@@]5(C)C[C@@H](O)[C@@H]6OC(c7ccc(F)cc7)OC[C@@]6(C)C5CC[C@]43C)C2C1 (stereo partly drawn) | 42.3%
N/C(=N\c1nc2ccccc2s1)NC(=O)Nc1ccc(Cl)cc1Cl | 18.8%
CCCCSc1nc(Nc2ccc(S(N)(=O)=O)cc2)c(C#N)c(-c2cc(OC)c(OC)c(OC)c2)n1 | 61.7%
O=C(COc1ccc2c(c1)CCCC(=O)N2)NCc1ccccc1 | 98%
Nc1nc(-c2ccccc2)c(N=Nc2ccc([N+](=O)[O-])cc2Cl)s1 | 61.6%
CC1(C)CC[C@]2(C(=O)O)CC[C@]3(C)C(=CCC4[C@@]5(C)C[C@@H](O)[C@@H]6OC(c7cccc(Br)c7)OC[C@@]6(C)C5CC[C@]43C)C2C1 (stereo partly drawn) | 53.1%
C#CCOc1ccc(/C=N/Nc2nc(-c3cc4cc(OC)ccc4oc3=O)cs2)cc1OC | 54.7%
N#Cc1c(NCc2ccccc2)n[nH]c1Nc1ccccc1 | 50.9%
COc1cc2oc(-c3cccc(C(=O)Nc4ccc(Cl)cc4)c3)cc(=O)c2c(OCC(=O)N[C@@H](Cc2ccccc2)C(=O)O)c1OC | 104%
Cn1cc(-c2cc3nc(-c4c[nH]c5ccc(Cl)cc45)cc(N)n3n2)c2ccccc21 | -84.8% (active)
C#C[C@]1(O)CC[C@H]2[C@@H]3CC=C4c5sc(-c6ccc([N+](=O)[O-])cc6)nc5CC[C@]4(C)[C@H]3CC[C@@]21C | 32.7%
O=C(CSc1nc2ccccc2c(=O)[nH]1)NCCN1CCCCC1 | 97.3%
C#CCOc1cc(N(CC)CC)ccc1C(C(=O)NC(C)(C)C)N(C(=O)C1CCc2cc(F)ccc2O1)c1ccc(F)c(Cl)c1 (stereo not drawn) | 58.2%
O=c1oc2ccccc2cc1-c1csc(N2N=C(c3ccccc3)CC2c2ccc(N3CCOCC3)cc2)n1 (stereo not drawn) | 119%
Cn1cc(-c2cc(N)n3nc(-c4cn(C)c5ncccc45)cc3n2)c2cccnc21 | 100%
COc1ccc(-c2ccnc(SCc3cc4cc(OC)ccc4[nH]c3=O)n2)cc1 | 38%
CCOc1ccc(-c2c(C#N)c(-c3ccc(Cl)cc3)nc3n[nH]c(-c4ccc(Cl)cc4)c23)cc1OC | 54.4%
CN(C)c1ccnc(NCCCSC(c2ccccc2)(c2ccccc2)c2ccccc2)c1 | -26.9% (active)
O=C(Cn1c(/C=C/c2ccccc2)nc2ccccc2c1=O)Nc1ccccc1 | 104%
O=C(O)c1cccc(-c2ccc(/C=N/NC(=O)c3[nH]c4ccc(Br)cc4c3-c3ccccc3)s2)c1 | 85.5%
C#CCOc1cc(N(CC)CC)ccc1C(C(=O)NC(C)(C)C)N(C(=O)C1CCc2cc(F)ccc2O1)c1cc(C)cc(C)c1 (stereo not drawn) | 42.5%
COc1cc2c(c(OC)c1OC)C(=O)CC(c1cccc(NC(=O)c3cc(NC(=O)[C@@H](N)CO)ccc3C)c1)O2 (stereo partly drawn) | 104%
C#CCOc1ccc(/C=N/Nc2nc(-c3ccc(F)cc3)cs2)cc1OC | 63.7%
Cc1cc2c(cc1Cl)C(=O)/C(=C/c1ccc(F)cc1)O2 | 106%
